The structures appear in SMILES notation. Values joined by “and” are separate entries in the source; they are usually repeats but may differ in a detail not shown here. Identical values can stand only once. Compounds without any hit were thinned out: in the full panel of roughly 79,000, 15% have a hit. Unmarked numbers belong to inactive results. Active and inactive are the calls of the source. Cut-off read from the data, not from the text of the source: active = growth inhibition above about 70%; inactive = the rest.

The nature of assay [1]: NCI Yeast Anticancer Drug Screen. Data for the rad50 strain (AID 155).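 Note: 0% = growth of vehicle-only cultures of the same strain.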 To be noted: S. cerevisiae rad50 strain growth inhibition; at 50.0 µM; stronger effect = higher value. In a few lines:
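Yeast carrying a defined DNA repair defect were exposed to test compounds, and growth was compared with vehicle-treated controls to give percent inhibition.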

Assay [2] in a line: NCI Yeast Anticancer Drug Screen. Data for the mec2-1 strain (AID 157). To be noted: S. cerevisiae mec2-1 strain, at 50.0 µM, stronger effect = higher value. In a few lines: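 Yeast mec2-1 mutant treated with compound. Readout: growth inhibition vs vehicle controls.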
Assay [3] is described as follows: NCI Yeast Anticancer Drug Screen. Data for the sgs1 mgt1 strain (AID 161).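 Note: 0% = growth of cultures given vehicle only.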 Particulars: S. cerevisiae sgs1 mgt1 strain, at 50.0 µM, stronger effect = higher value. The essentials: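 Mutant yeast exposed to compound; growth scored against vehicle-only wells.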
Assay [4] is described as follows: NCI Yeast Anticancer Drug Screen. Data for the cln2 rad14 strain (AID 165).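 Note: 0% = growth equal to vehicle treated cultures.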 To be noted: S. cerevisiae cln2 rad14 strain, at 50.0 µM, stronger effect = higher value. The essentials:
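cln2 rad14 yeast strain; compound exposure; growth inhibition read vs vehicle controls.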

Assay [5] can be described thus: NCI Yeast Anticancer Drug Screen. Data for the bub3 strain (AID 167). To be noted: S. cerevisiae bub3 mutant strain, at 50.0 µM, stronger effect = higher value. In a few lines:
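Compounds were applied to a genetically altered yeast strain carrying a cell-cycle control defect. Growth inhibition was scored against vehicle-treated controls.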

Assay [6] can be described thus: NCI Yeast Anticancer Drug Screen. Data for the mlh1 rad18 strain (AID 175). To be noted: S. cerevisiae mlh1 rad18 strain growth inhibition; at 50.0 µM; stronger effect = higher value. In a few lines:
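Yeast w/ defined DNA-repair lesions; compound exposure; growth vs vehicle controls → % inhibition.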

With `CCCCOP(=S)(Nc1ccccc1)OCCCC`, the growth inhibition was 91% (active) in assay [1]; 40.7% in assay [2]; 81.8% (active) in assay [3]; 42% in assay [4]; 73.5% (active) in assay [5]; 82.2% (active) in assay [6].

For `CC(=O)O[C@H]1CCC2[C@@H]3CC[C@]4(C)CC(=O)C=C[C@]4(C)C3CC[C@@]21C` (some centres not stated), the growth inhibition in assay [1] was 84.7% (active); in assay [2] it was 90.5% (active); in assay [3], 88% (active); in assay [4], 85.1% (active); in assay [5], 87.1% (active); in assay [6], 89.3% (active).

With `CC1=NN(c2ccccc2)C(=O)C1N=Nc1ccc([As](=O)(O)O)c(O)c1` (configuration not stated), the growth inhibition is 15.9% in assay [1]; -8.6% in assay [2]; -6.8% in assay [3]; -19.9% in assay [4]; -26.5% in assay [5]; -3.65% in assay [6].

As to `NS(=O)(=O)c1ccc([As]=O)cc1` (configuration not stated), the growth inhibition in assay [1] was -17.4%; in assay [2], -8.25%; in assay [3], -3.95%; in assay [4], -6.9%; in assay [5] it was -48.1%; in assay [6] it was -37.8%.

As for `O=c1c(O)c(-c2ccccc2)oc2ccccc12.[Zn+2]`, the growth inhibition is -6.95% in assay [1]; 7.25% in assay [2]; 20.2% in assay [3]; -41% in assay [4]; 24.9% in assay [5]; 27.6% in assay [6].

Consider `Cc1cccc(NC(=O)C(=O)C2C(=O)NC(=O)NC2=O)c1C`, for which the growth inhibition is 0.7% in assay [1]; 13.8% in assay [2]; -14% in assay [3]; 7.25% in assay [4]; 20.2% in assay [5]; 12.2% in assay [6].

Regarding `COP(=O)(OC)C(=O)c1ccccc1`, the growth inhibition in assay [1] was -11.6%; in assay [2], -17.2%; in assay [3] it was -7.8%; in assay [4], -31.9%; in assay [5], -23.8%; in assay [6] it was -16.1%.

Take `C#CCC1(OC(N)=O)CCCCC1`: the growth inhibition in assay [1] is 19.2%; in assay [2], 14.8%; in assay [3], -1.35%; in assay [4], -38.2%; in assay [5] it was 3.65%; in assay [6] it was -16.6%.

Turning to `CN1C(=O)N(C)P1(Cl)(Cl)Cl`, the growth inhibition is 18.6% in assay [1]; -6.15% in assay [2]; 3.15% in assay [3]; -36.6% in assay [4]; 0.2% in assay [5]; -14.9% in assay [6].

On to `CC(=O)c1ccccc1O`, for which the growth inhibition in assay [1] was 10.8% and 2.05%; in assay [2] it was 11.4% and -10.9%; in assay [3], -53.4% and -0.4%; in assay [4], -13.4% and 2.05%; in assay [5] it was -16.9% and 3.7%; in assay [6], -29.4% and -4.5%.

Take `CCCCC1(CCS)C(=O)NC(=O)NC1=O`: the growth inhibition is -5.55% in assay [1]; -11.8% in assay [2]; -4.75% in assay [3]; -10.1% in assay [4]; -4.05% in assay [5]; -17.1% in assay [6].

Take `COc1ccc(-c2c[se]c(=S)s2)cc1`: the growth inhibition was 24.1% in assay [1]; 10.8% in assay [2]; -7.35% in assay [3]; -33.5% in assay [4]; 4.2% in assay [5]; 11.3% in assay [6].

Take `CC(C)C(CC[C@@H](C)C1CC[C@@]2(C)C3=C(CC[C@]12C)[C@@]1(C)CC[C@H](O)C(C)(C)[C@@H]1CC3)S[As](C)C` (some centres not stated): the growth inhibition in assay [1] was 40.4%; in assay [2] it was -0.5%; in assay [3], 26.7%; in assay [4], 31.6%; in assay [5], -4.35%; in assay [6], 32.8%.

As for `CCCCCCCCOC(=O)c1ccccc1C(=O)OCCCCCCCC`, the growth inhibition in assay [1] is -0.95%; in assay [2] it was -3.35%; in assay [3], 18.6%; in assay [4] it was 9.25%; in assay [5], -3.95%; in assay [6], -5.5%.

On to `COc1ccc(CC2c3cc(OC)c(OC)cc3CCN2C)cc1OC` (configuration not stated), for which the growth inhibition in assay [1] was -3.6% and -11.2%; in assay [2], -5.2% and -18.4%; in assay [3] it was -8.1% and -8.4%; in assay [4], -5% and 13.1%; in assay [5], 12.7% and -3.45%; in assay [6], 8.4% and 1.7%.

Consider `CC[N+](C)(CC)CCC(C(=O)NC)(c1ccccc1)c1ccccc1`, for which the growth inhibition is -2.45% in assay [1]; -1.35% in assay [2]; -22.8% in assay [3]; -34.6% in assay [4]; 0.05% in assay [5]; -19.1% in assay [6].

Turning to `O=[N+]([O-])c1ccc(/C=N\NP(Br)(c2ccccc2)(c2ccccc2)c2ccccc2)cc1`, the growth inhibition was 15.4% in assay [1]; 0.3% in assay [2]; 26.9% in assay [3]; 3.95% in assay [4]; -2.5% in assay [5]; 4.75% in assay [6].

On to `CC(C)NCC(=O)c1ccc(O)c(O)c1`, for which the growth inhibition was 4.9% and -5.1% in assay [1]; -19.3% and 4.45% in assay [2]; -21.8% in assay [3]; -7.25% in assay [4]; -26.1% in assay [5]; 7.7% and -10.9% in assay [6].

Regarding `N#CC(c1ccccc1)N1CCCN(C(C#N)c2ccccc2)C1c1ccc(N(CCCl)CCCl)cc1` (configuration not stated), the growth inhibition in assay [1] was 11.1%; in assay [2] it was -1.5%; in assay [3] it was 2.25%; in assay [4] it was -17.3%; in assay [5] it was -0.9%; in assay [6], 9.65%.

Turning to `CC(C)([N+](=O)[O-])S(=O)O`, the growth inhibition in assay [1] was -9.15%; in assay [2], -14.2%; in assay [3], -22%; in assay [4] it was -1.05%; in assay [5], -5.4%; in assay [6], -0.65%.

Consider `COc1cc(CC[N+](C)(C)C)cc(OC)c1OC`, for which the growth inhibition in assay [1] is 4.95%; in assay [2] it was 6.1%; in assay [3] it was 7.85%; in assay [4] it was 25.2%; in assay [5], 9.5%; in assay [6], 34.7%.

As to `CCOP(=O)(OCC)OCC`, the growth inhibition was -4.1% in assay [1]; -12.8% in assay [2]; 19% in assay [3]; -11.8% in assay [4]; -1.15% in assay [5]; 21.7% in assay [6].

These data come from PubChem BioAssay (NCI).
